Reference: PubChem BioAssay (NCATS)
Inconclusive results are not listed. Active and inactive are the calls of the source. Unless noted, the call rests on the fitted dose curve; in most records, active means well fitted curve in the direction sought with a large enough effect; inconclusive means small, poorly fitted or top-dose-only effect, or another doubt; inactive means no such curve, though single readings can be large; an effect the other way counts as inactive or inconclusive.

How the values were obtained:
[1] = Cellular Toxicity (caspase-3) HepG2 (AID 654);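 further: cells exposed to compound for 16 hours before reading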
Outline: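 Cells plated 5 hr at 37 °C, compound added, incubated 16 hr at 37 °C. Caspase-Glo 3/7 reagent followed, 20 min at room temperature, then luminescence read. Activation scored as signal increase; AC50 from Hill fit.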

[2] = Cellular Toxicity (caspase-3) Jurkat (AID 655);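 further: cells exposed to compound for 16 h at 37 °C before reading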
Outline: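 Jurkat cells (5000/well) in complete medium were treated with compounds for 16 hr at 37 °C, then Caspase-Glo 3/7 luminescence was read after 20 min at room temperature. Data normalized to DMSO (basal) and 100 uM tamoxifen (100%); AC50 from Hill fit.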

[3] = Cellular Toxicity (caspase-3) HUV-EC-C (AID 656)
Outline: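 HUV-EC-C endothelial cells, 1000/well, were pre-incubated 5 hr at 37°C, then exposed to compounds for 16 hr at 37°C. Caspase-Glo 3/7 luminescence was read after 20 min at room temperature. AC50 came from Hill fits, normalized to DMSO and 100 uM tamoxifen.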

[4] = Cellular Toxicity (caspase-3) SHSY5Y (AID 657)
Outline: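 SH-SY5Y human neuroblastoma cells (1500/well) were treated with compounds for 16 h at 37 °C, then Caspase-Glo 3/7 luminescence was read after 1 h at room temperature. Data normalized to DMSO and 10 uM staurosporine; AC50 from Hill fits.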

[5] = Cellular Toxicity (caspase-3) BJ (AID 658)
Outline: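 BJ human foreskin fibroblasts, 1000 cells/well, treated 16 hours at 37 °C in complete medium; caspase 3/7 activity by Caspase-Glo luminescence after 1 hr at room temperature. Normalized to DMSO and 10 uM staurosporine; AC50 from Hill fits.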

[6] = Cellular Toxicity (caspase-3) MRC-5 (AID 659)
Outline: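 MRC-5 human normal lung fibroblasts, 1500 cells/well, treated 16 h at 37 °C in complete medium. Caspase 3/7 measured by Caspase-Glo luminescence after 1 h at room temperature. Normalized to DMSO and 10 uM staurosporine; AC50 from Hill fit.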

[7] = Cellular Toxicity (caspase-3) Mesangial (AID 660);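 further: combined caspase 3 and 7 activity read by Caspase-Glo luminescence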
Outline: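 Mesangial cells, 1000/well, 5 h settle at 37 °C; compound 16 h, 37 °C; Caspase-Glo 3/7 reagent 20 min RT; luminescence. Norm.: DMSO = 0%, tamoxifen 100 uM = 100%. AC50, Hill fit.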

[8] = Cellular Toxicity (caspase-3) SK-N-SH (AID 661)
Outline: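 Human neuroblastoma SK-N-SH, 1500 cells/well, 5 hr pre-incubation, then compound 16 hr, 37 °C. Caspase-Glo 3/7 reagent, 1 hr RT, luminescence. Norm. to DMSO/10 uM staurosporine; Hill-fit AC50.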

[9] = Cellular Toxicity (caspase-3) H-4-II-E (AID 663);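 further: cells exposed to compound for 16 hr before readout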
Outline: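 Rat hepatoma H-4-II-E cells (1500/well) plated 5 hr, then exposed to compound titrations for 16 hr at 37 °C. Caspase-Glo 3/7 luminescence read after 20 min at RT; data normalized to DMSO and 100 uM tamoxifen, AC50 from Hill fits.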

[10] = biological target: 3',5'-cyclic-AMP phosphodiesterase 4B (Homo sapiens) (UniProt Q07343); test: qHTS Assay for Inhibitors of PDE-IV (AID 607; active means well fitted activation curve with a large enough effect in the main read-out, with a control signal flat, not every such curve was filed as active)
Outline: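 Live HEK293 cells with a modified cyclic nucleotide-gated (CNG) channel report intracellular cAMP via membrane-potential dye fluorescence (ex 535/em 590 nm). Endogenous PDE-IV was targeted. Compounds were tested at up to 22.9 uM final; RO 20-1724 100 uM served as control.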

Measured: outcome

Sequence of 3',5'-cyclic-AMP phosphodiesterase 4B (Homo sapiens) (Q07343 whole entry, looked up): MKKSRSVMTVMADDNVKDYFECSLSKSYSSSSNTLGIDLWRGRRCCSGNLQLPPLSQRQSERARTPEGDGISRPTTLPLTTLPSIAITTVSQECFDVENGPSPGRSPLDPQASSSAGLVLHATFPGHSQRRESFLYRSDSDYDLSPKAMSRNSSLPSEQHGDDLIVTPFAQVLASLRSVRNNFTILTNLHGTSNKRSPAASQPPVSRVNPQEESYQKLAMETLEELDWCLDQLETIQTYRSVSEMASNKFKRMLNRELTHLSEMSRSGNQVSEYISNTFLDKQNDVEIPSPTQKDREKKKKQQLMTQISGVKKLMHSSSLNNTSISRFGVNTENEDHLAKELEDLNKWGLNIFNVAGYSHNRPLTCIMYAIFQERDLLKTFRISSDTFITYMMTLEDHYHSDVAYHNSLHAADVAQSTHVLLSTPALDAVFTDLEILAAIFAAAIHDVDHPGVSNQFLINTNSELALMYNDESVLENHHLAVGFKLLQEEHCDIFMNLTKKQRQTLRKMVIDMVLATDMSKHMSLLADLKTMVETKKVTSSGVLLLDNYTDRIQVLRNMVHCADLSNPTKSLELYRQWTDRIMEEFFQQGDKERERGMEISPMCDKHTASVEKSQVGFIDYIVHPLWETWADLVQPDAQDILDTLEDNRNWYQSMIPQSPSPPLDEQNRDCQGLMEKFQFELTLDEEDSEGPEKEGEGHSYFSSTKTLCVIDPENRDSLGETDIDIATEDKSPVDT

O=C1C(c2[nH]c3ccccc3c2O)=Nc2ccccc21
not listed: [10]
inactive: all other assays above

CCS(=O)(=O)CCn1c([N+](=O)[O-])cnc1C
inactive: [10]

O=C(O)CCCCC1CCSS1 (stereo not given)
not listed: [10]
inactive: all other assays above

FC(F)(F)C(Cl)Br (stereo not given)
not listed: [10]
inactive: all other assays above

CC(=O)Nc1ccccc1
not listed: [10]
inactive: all other assays above

CC(=O)NS(=O)(=O)c1ccc(N)cc1
inactive: all assays above

CCN(CC)C(=O)c1cccc(C)c1
not listed: [10]
inactive: all other assays above

Cc1c(N(C)C)c(=O)n(-c2ccccc2)n1C
inactive: all assays above

CCCC(O)C(CC)CO (stereo not given)
not listed: [10]
inactive: all other assays above

C[N+](C)(C)CC[N+]1(C)Cc2c(Cl)c(Cl)c(Cl)c(Cl)c2C1
inactive: [10]

NC(N)=NCCN1CCCCCCC1
inactive: [10]

CC(=O)OCC(COC(C)=O)OC(C)=O
not listed: [10]
inactive: all other assays above

O=C1c2cccc(O)c2C(=O)c2c(O)cccc21
not listed: [10]
inactive: all other assays above

Cc1cc(C)nc(NS(=O)(=O)c2ccc(N)cc2)n1
inactive: all assays above

CC(=O)Nc1ccc(C(=O)O)cc1
not listed: [10]
inactive: all other assays above

CCCCCC(N)=O
not listed: [10]
inactive: all other assays above

CC1CC(OC(=O)c2ccccc2O)CC(C)(C)C1 (stereo not given)
not listed: [10]
inactive: all other assays above

CCCCOC(=O)c1ccc(N)cc1
inactive: all assays above

CCCNC(C)(C)COC(=O)c1ccccc1
inactive: [10]

COc1ccc(O)cc1
not listed: [10]
inactive: all other assays above

C=CCNC(N)=S
not listed: [10]
inactive: all other assays above

Cn1c([N+](=O)[O-])cnc1COC(N)=O
inactive: [10]

CCCCCCCC(=O)OCC(COC(=O)CCCCCCC)OC(=O)CCCCCCC
not listed: [10]
inactive: all other assays above

NS(=O)(=O)c1cc2c(cc1C(F)(F)F)NCNS2(=O)=O
inactive: [10]

Nc1ccc(S(=O)(=O)c2ccc(N)cc2)cc1
inactive: all assays above

O=C(c1ccccc1)C(O)c1ccccc1 (stereo not given)
not listed: [10]
inactive: all other assays above

CC(=O)Nc1cccc(O)c1
not listed: [10]
inactive: all other assays above

Cc1cc(=O)[nH]c(=S)[nH]1
not listed: [10]
inactive: all other assays above

CCc1cccc(CC)c1NC(=O)CN(CC(=O)O)CC(=O)O
inactive: [10]
